PubChem BioAssay (EPA / NIEHS)
Values joined by “and” are separate entries in the source; they are usually repeats but may differ in a detail not shown here. Equal entries are not always repeated. Results filed as inconclusive are left out. Some compounds were tested as several samples or in several runs, with calls that do not always agree. Active and inactive are the calls of the source. The calls were made as follows, unless noted: active = hit-call score of the fitted dose curve at least 0.9, where 1 is the maximum; inactive = score below 0.9.

Legend:
[1] = read-out: Monokine induced gamma interferon (MIG), CXCL9 (gene 4283); assay: BSK_3C_MIG: BioMAP Diversity Plus: 3C Assay for Monokine induced gamma interferon (MIG) Biomarker Activity (AID 2283021); conditions: primary human endothelial cells (HUVEC); actives raise or lower the signal;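 as to AC50: MIG protein level measured by immunoassay in the treated endothelial cultures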
Summary of the method: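 HUVEC primary endothelial cultures dosed with chemical; MIG quantified by ELISA at 24 h. Data fitted bidirectionally against DMSO control, with parallel SRB total-protein staining for cytotoxicity.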

[2] = target: human Vitamin D Receptor (VDR), VDR (gene 7421) (UniProt P11473); assay: ATG_VDR_TRANS: Attagene TRANS-FACTORIAL HepG2 Assay for human Vitamin D Receptor (VDR) (AID 2283022; active = hit-call score of the fitted dose curve at least 0.9, where 1 is the maximum)
Summary of the method: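 Transactivation by an exogenous VDR-Gal4 chimera in transiently transfected HepG2 cells was measured as reporter transcript level 24 hours after chemical treatment. RT-PCR products were analysed by capillary electrophoresis and fitted in the positive direction relative to DMSO.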

[3] = BSK_3C_SRB: Viability Assessment in the BioMAP Diversity Plus: 3C Assay (AID 2283023); conditions: primary human endothelial cells (HUVEC);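 also: fitted both ways against DMSO so a hit may be signal rise or drop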
Summary of the method: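 Cytotoxicity readout in parallel HUVEC 3C cultures: after 24 h compound exposure, cells fixed with 10% TCA, stained with 0.1% SRB and read at 560 nm. Gain or loss relative to DMSO fitted.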

[4] = read-out: Matrix Metallopeptidase 1 (MMP1), MMP1 (gene 4312); assay: BSK_BE3C_MMP1: BioMAP Diversity Plus: BE3C Assay for Matrix Metallopeptidase 1 (MMP1) Biomarker Activity (AID 2283024); conditions: primary human bronchial epithelial cells; actives raise or lower the signal
Summary of the method: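 Human primary bronchial epithelial cells (BE3C system) dosed for 24 h; MMP-1 quantified by ELISA. Bidirectional fit against DMSO; cytotoxicity tracked in parallel cultures by SRB total-protein staining.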

[5] = BSK_3C_Vis: BioMAP Diversity Plus: 3C Assay for Morphology Visualization (AID 2283025); conditions: primary human endothelial cells (HUVEC);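 also: fitted both ways so gain or loss versus DMSO counts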;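 as to AC50: light microscopy image of cell morphology used as background control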
Summary of the method: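 Human umbilical vein endothelial cell morphology was inspected by light microscopy 24 h after chemical dosing; scored bidirectionally relative to DMSO.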

[6] = read-out: Pselectin, SELP (gene 6403); assay: BSK_4H_Pselectin: BioMAP Diversity Plus: 4H Assay for Pselectin Biomarker Activity (AID 2283026); conditions: primary human endothelial cells (HUVEC); actives raise or lower the signal
Summary of the method: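 Primary human umbilical vein endothelial cells were treated 24 h, and cell-surface P-selectin was then quantified by ELISA. Bidirectional fit versus DMSO; cytotoxicity checked in parallel cultures by SRB total-protein staining.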

[7] = BSK_4H_SRB: Viability Assessment in the BioMAP Diversity Plus: 4H Assay (AID 2283027); conditions: primary human endothelial cells (HUVEC);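 also: cells exposed to compound for 24 h before staining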;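 as to AC50: curves fitted both ways versus DMSO so AC50 may be loss or gain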
Summary of the method: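 Human umbilical vein endothelial cells, 24 h after chemical dosing; total protein measured by 0.1% sulforhodamine B staining after 10% TCA fixation, read at 560 nm. Bidirectional fitting against DMSO.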

[8] = BSK_BE3C_SRB: Viability Assessment in the BioMAP Diversity Plus: BE3C Assay (AID 2283028); conditions: primary human bronchial epithelial cells;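 as to AC50: fitted both ways so AC50 may mark signal gain or loss versus DMSO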
Summary of the method: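 Cytotoxicity read-out: SRB (0.1%) staining of TCA-fixed (10%) human lung bronchial epithelial cells, absorbance 560 nm, 24 h post-dosing. Curves fitted both directions relative to DMSO.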

[9] = read-out: Thrombomodulin, THBD (gene 7056); assay: BSK_3C_Thrombomodulin: BioMAP Diversity Plus: 3C Assay for Thrombomodulin Biomarker Activity (AID 2283029); conditions: primary human endothelial cells (HUVEC); actives raise or lower the signal
Summary of the method: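 Human umbilical vein endothelial cells were exposed to chemicals for 24 h; cell-surface thrombomodulin quantified by ELISA, with bidirectional fitting against DMSO baseline.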

[10] = read-out: Urokinase-type plasminogen activator receptor (uPAR), PLAUR (gene 5329); assay: BSK_4H_uPAR: BioMAP Diversity Plus: 4H Assay for Urokinase-type plasminogen activator receptor (uPAR) Biomarker Activity (AID 2283030); conditions: primary human endothelial cells (HUVEC); actives raise or lower the signal
Summary of the method: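 uPAR level read by ELISA on HUVEC cultures (BioMAP 4H) 24 h post-dosing, analyzed for gain or loss relative to DMSO. Parallel SRB staining assessed overt cytotoxicity.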

[11] = read-out: Vascular endothelial growth factor receptor 2 (Homo sapiens) (UniProt P35968); assay: BSK_4H_VEGFRII: BioMAP Diversity Plus: 4H Assay for Vascular endothelial growth factor receptor 2 (VEGFR2) Biomarker Activity (AID 2283031); conditions: primary human endothelial cells (HUVEC); actives raise or lower the signal;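 as to AC50: cell-surface VEGFR2 protein level quantified by ELISA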
Summary of the method: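 Measured by ELISA after 24 h of compound treatment: VEGFR2 on primary human umbilical vein endothelial cells, fitted in both directions relative to DMSO. Parallel cultures received SRB staining (560 nm) for overt cytotoxicity.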

[12] = read-out: Human Leukocyte Antigen - DR isotype (HLADR), HLA-DRA (gene 3122); assay: BSK_BE3C_HLADR: BioMAP Diversity Plus: BE3C Assay for Human Leukocyte Antigen - DR isotype (HLADR) Biomarker Activity (AID 2283032); conditions: primary human bronchial epithelial cells; actives raise or lower the signal
Summary of the method: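 Human primary bronchial epithelial cells (BE3C system) exposed to compound for 24 hours; cell-surface HLA-DR measured by ELISA, fitted bidirectionally relative to DMSO. Total protein by SRB in parallel cultures tracked cytotoxicity.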

[13] = read-out: Vascular cell adhesion molecule 1 (VCAM1), VCAM1 (gene 7412); assay: BSK_4H_VCAM1: BioMAP Diversity Plus: 4H Assay for Vascular cell adhesion molecule 1 (VCAM1) Biomarker Activity (AID 2283033); conditions: primary human endothelial cells (HUVEC); actives raise or lower the signal
Summary of the method: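 Primary human umbilical vein endothelial cells, 4H stimulation system, treated for 24 h; cell-surface VCAM-1 quantified by ELISA. Bidirectional fitting against DMSO; cytotoxicity tracked by SRB total-protein staining in parallel cultures.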

[14] = read-out: Interferon-gamma inducible Protein 10 (IP10), CXCL10 (gene 3627); assay: BSK_BE3C_IP10: BioMAP Diversity Plus: BE3C Assay for Interferon-gamma inducible Protein 10 (IP10) Biomarker Activity (AID 2283034); conditions: primary human bronchial epithelial cells; actives raise or lower the signal
Summary of the method: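 Primary human bronchial epithelial cells, with IP-10 measured by ELISA 24 hours after chemical dosing. Bidirectional fit against DMSO; cytotoxicity checked by SRB total protein staining in parallel cultures.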

[15] = read-out: Monokine induced gamma interferon (MIG), CXCL9 (gene 4283); assay: BSK_BE3C_MIG: BioMAP Diversity Plus: BE3C Assay for Monokine induced gamma interferon (MIG) Biomarker Activity (AID 2283035); conditions: primary human bronchial epithelial cells; actives raise or lower the signal
Summary of the method: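 Primary human bronchial epithelial cells treated for 24 h; MIG levels measured by ELISA, fitted bidirectionally versus DMSO. Parallel SRB total-protein staining assessed cytotoxicity.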

[16] = read-out: Transforming growth factor beta 1 (TGFb1), TGFB1 (gene 7040); assay: BSK_BE3C_TGFb1: BioMAP Diversity Plus: BE3C Assay for Transforming growth factor beta 1 (TGFb1) Biomarker Activity (AID 2283036); conditions: primary human bronchial epithelial cells; actives raise or lower the signal
Summary of the method: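 Primary human bronchial epithelial cells dosed with chemical; TGF-b1 measured by ELISA 24 h after dosing. Bidirectional curve fitting against DMSO negative control; SRB total-protein staining in parallel cultures gauged cytotoxicity.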

[17] = read-out: Plasminogen activator inhibitor-1 (PAI1), SERPINE1 (gene 5054); assay: BSK_BE3C_PAI1: BioMAP Diversity Plus: BE3C Assay for Plasminogen activator inhibitor-1 (PAI1) Biomarker Activity (AID 2283037); conditions: primary human bronchial epithelial cells; actives raise or lower the signal
Summary of the method: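 Primary human bronchial epithelial cells (BE3C system) exposed 24 h; PAI-1 quantified by ELISA. Parallel sulforhodamine B staining of total protein flags cytotoxicity. Bidirectional fit versus DMSO.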

[18] = read-out: urokinase plasminogen activator (uPA), PLAU (gene 5328); assay: BSK_BE3C_uPA: BioMAP Diversity Plus: BE3C Assay for urokinase plasminogen activator (uPA) Biomarker Activity (AID 2283038); conditions: primary human bronchial epithelial cells; actives raise or lower the signal
Summary of the method: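 ELISA for uPA on human primary bronchial epithelial cultures 24 h post-treatment, gain or loss against DMSO. Parallel SRB staining (0.1% after 10% TCA fixation, 560 nm) assessed overt cytotoxicity.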

[19] = read-out: Urokinase-type plasminogen activator receptor (uPAR), PLAUR (gene 5329); assay: BSK_BE3C_uPAR: BioMAP Diversity Plus: BE3C Assay for Urokinase-type plasminogen activator receptor (uPAR) Biomarker Activity (AID 2283039); conditions: primary human bronchial epithelial cells; actives raise or lower the signal
Summary of the method: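 Primary human bronchial epithelial cells dosed for 24 h; uPAR quantified by ELISA with bidirectional fitting against DMSO. Overt cytotoxicity assessed in parallel cultures by SRB total-protein staining (0.1% SRB, 560 nm).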

[20] = read-out: Interleukin-6 (IL6), IL6 (gene 3569); assay: BSK_CASM3C_IL6: BioMAP Diversity Plus: CASM3C Assay for Interleukin-6 (IL6) Biomarker Activity for (AID 2283040); conditions: primary human coronary artery smooth muscle cells; actives raise or lower the signal

Measured: AC50

Sequence of human Vitamin D Receptor (VDR), VDR (gene 7421) (P11473 whole entry, looked up, the tested form may be a part): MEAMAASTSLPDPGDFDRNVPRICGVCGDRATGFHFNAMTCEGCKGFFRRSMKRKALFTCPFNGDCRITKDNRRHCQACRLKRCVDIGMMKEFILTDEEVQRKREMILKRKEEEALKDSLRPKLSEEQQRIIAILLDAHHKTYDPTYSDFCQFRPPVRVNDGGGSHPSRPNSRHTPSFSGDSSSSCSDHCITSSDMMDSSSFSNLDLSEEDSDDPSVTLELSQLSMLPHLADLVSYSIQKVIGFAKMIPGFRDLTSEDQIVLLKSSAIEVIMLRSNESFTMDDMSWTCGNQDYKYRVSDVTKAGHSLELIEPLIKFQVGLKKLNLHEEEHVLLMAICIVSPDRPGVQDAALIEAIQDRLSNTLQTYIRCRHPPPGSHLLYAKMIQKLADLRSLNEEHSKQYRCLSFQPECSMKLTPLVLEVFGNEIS

CCNS(=O)(=O)C(F)(F)C(F)(F)C(F)(F)C(F)(F)C(F)(F)C(F)(F)C(F)(F)C(F)(F)F
inactive: [1] | [2] | [3] | [4] | [5] | [6] | [7] | [8] | [9] | [10] | [11] | [15] | [18] | [19] | [20]
active: [3] 43.4 µM and 44.3 µM | [4] 4.99 µM and 11.3 µM | [6] 30 µM and 43.4 µM | [7] 45.1 µM and 47.3 µM | [8] 49.7 µM and 50.3 µM | [12] 5.32 µM and 36.7 µM and 30 µM | [13] 19.3 µM and 16.9 µM and 25.2 µM | [14] 13.9 µM and 21.1 µM and 14 µM | [15] 44.4 µM and 29.5 µM | [16] 12 µM | [17] 19.3 µM and 4.88 µM and 4.37 µM | [18] 41.5 µM | [19] 21.2 µM and 30 µM

OCCCBr
inactive: all assays above

Cc1cc(N=Nc2ccccc2C)ccc1N
active: [3] 11.1 µM | [5] 39 µM | [6] 29.1 µM | [7] 5.17 µM | [9] 3 µM | [10] 1.95 µM | [13] 33.1 µM | [17] 12 µM
not listed: [16]
inactive: all other assays above

Cc1ccc([N+](=O)[O-])cc1
inactive: all assays above

Clc1ccc(C(c2ccc(Cl)cc2)C(Cl)(Cl)Cl)cc1
active: [1] 34.5 µM | [3] 28.5 µM | [5] 37.3 µM | [6] 14.9 µM | [7] 30.5 µM | [10] 31 µM | [11] 25.8 µM | [13] 25.9 µM
inactive: all other assays above

CNC(=O)Oc1cccc2c1OC(C)(C)C2
not listed: [16]
inactive: all other assays above
